# According to PubChem BioAssay (NCATS):
# Inconclusive results are not listed. A number with no mark means an inactive call. Active and inactive are the calls of the source. Calls follow the shape of the dose curve; as a rule, active = well fitted cell-killing curve with a large enough effect; inconclusive = small, poorly fitted or top-dose-only effect; inactive = flat fitted curve, though single readings scatter.
# Test: Quantitative highthroughput screen to assess conditional lethalithy of P12 Ichikawa cells grown in RPMI1640 with dialyzed fetal bovine serum (RPMI+ds) (AID 1963880); also: nearly all actives have a fitted effect of over 35% in size
# Conditions: ATP luminescence, 48 h; Potency: P12-Ichikawa viability; series mostly up to 45.8 µM; viability: at the top concentration
# Text: Assay Provider: Jason Cantor Ph.D.
# Department of Biochemistry
# University of Wisconsin-Madison, Madison, WI, USA
# Chemical screening studies have identified drug sensitivities across hundreds of cancer cell lines but most putative therapeutics fail to translate. Discovery and development of drug candidates in models that more accurately reflect nutrient levels in human blood is a major challenge. Here we performed high-throughput screens in conventional versus Human Plasma-Like Medium (HPLM) to identify compounds that were "missed" when screening using the artificial culture condition. Sets of conditional anticancer compounds spanned phases of clinical development and included non-oncology drugs were assessed. […] We also traced conditional phenotypes for several chemotherapeutics to availability of HPLM-specific metabolites and confirmed others for compounds whose reported targets are encoded by nonessential genes. Our findings establish generalizable strategies for exploiting conditional lethality in HPLM to reveal therapeutic candidates and mechanisms of action in cancer cells.
# Described herein are the results of each viability screens against three cell lines: NOMO1 (an acute myeloid leukemia cell line); P12-Ichikawa (a T-cell acute lymphoblastic leukemia); and SEM (a B-cell ALL). Each assay was screened using 3 different cell culture media: homemade human plasma-Like medium with 10% dialyzed fetal bovine serum (HPLM+ds); RPMI1640 with 10% untreated FBS and 5mM glucose (RPMI+s); and RPMI1640 with 10% dialyzed fetal bovine serum and 5 mM glucose (RPMI+ds).
# PROTOCOL TABLE (as described by Inglese J, Shamu CE and Guy RK. 2007)
# SEQUENCE No. (e.g., 1, 2, 3, etc.); […] (e.g., Cells, Incubation, Reagent, etc.); VALUE and DESCRIPTION.
# 1; Cells; 5 uL; white, solid bottom 1536-well Greiner assay plate.
# 2; Compounds; 23 nL; Kalypsis pin tool (Wako USA) equipped with a 1536-well pin head to transfer to the assay plates.
# 3; Incubation; 48 hours; 37C incubation.
# 4; Reagent; 3 uL; CellTiter Glo (Promega).
# 5; Incubation; 5 min, room temperature
# 6; Detection; Luminescence, Viewlux PerkinElmer.
# NOTES (numbers refer to Sequence numbers above)
# 1. Briefly, 5 ul of cell reagent was dispensed using a Multidrop Combi Dispenser. The NOMO1 and SEM cells were plated at 500 cells/well and the P12-Ichikawa line at 1000 cells/well.
# 2. After seeding the cells, 23 nL of MIPE 4.1 library compounds (in DMSO) were added to each plate using a Kalypsys 1536 Pintool dispenser. Bortezomib at final concentration of […] and DMSO were added to each plate as positive and negative controls respectively. For each screen, MIPE 4.1 compounds were added over an eleven-point concentration range […] in 3-fold dilutions.
# 3. Each plate was covered with a stainless steel gasketed lid to prevent evaporation and incubated for 48 hour at 37C, 95% relative humidity, and 5% CO2.
# 4-5. Three microliter CellTilter-GloTM luminescent substrate mix (Promega) reagent was added to the assay plate and incubated at room temperature for 5 min.
# 6. The luminescence signal was measured using a ViewLux (PerkinElmer) multiplate reader with a 2 second exposure time per plate. Data for each compound were normalized as percent viability such that measurements for DMSO and the empty well controls in each plate were defined as 100% and 0%, respectively.
# Potency is read from the fitted curve at half-maximal effect.
SMILES,viability [%],Potency
COc1ccc2cccc(CCNC(C)=O)c2c1,102,
NC[C@H]1O[C@H](O[C@H]2[C@@H](O)[C@@H](O[C@H]3O[C@H](CO)[C@@H](O)[C@H](N)[C@@H]3O)[C@H](N)C[C@@H]2N)[C@H](N)C[C@H]1O,122,
CNC(=O)c1c(-c2ccc(F)cc2)oc2cc(N(CCO)S(C)(=O)=O)c(C3CC3)cc12,,5.9 µM (active)
COc1ccc(CC2=NN3C([C@@H](CCc4ccccc4)[C@@H](C)O)=NC(C)C3C(=O)N2)cc1OC (stereo not given in full),94.2,
Cc1cc(C=c2sc3nc4ccccc4n3c2=O)c(C)n1-c1ccccc1,108,
C#CCN[C@@H]1CCc2ccccc21,100,
N#CC(=C(N)Sc1ccccc1N)C(C#N)=C(N)Sc1ccccc1N,88.9,
CNCCN(C)Cc1cn[nH]c1-c1ccc(OC2CC(OCCC3CCOCC3)C2)cc1 (stereo not given),93.8,
CC[C@@]1(O)C(=O)OCc2c1cc1n(c2=O)Cc2cc3cc(O)ccc3nc2-1,,0.0296 µM (active)
N#C[C@H]1C[C@H]2C[C@@H]2N1C(=O)[C@@H](N)C12CC3CC(CC(O)(C3)C1)C2,100,
O=C(O)c1ccc2c(c1)nc(Nc1cccc(Cl)c1)c1ccncc12,,5.9 µM (active)
CC1(C)CCC(c2ccc(Cl)cc2)=C(CN2CCN(c3ccc(C(=O)NS(=O)(=O)c4ccc(N[C@H](CCN5CCOCC5)CSc5ccccc5)c(S(=O)(=O)C(F)(F)F)c4)cc3)CC2)C1,,0.264 µM (active)
Cc1cc(N2CCOCC2)cc2[nH]c(-c3c(NC[C@@H](O)c4cccc(Cl)c4)cc[nH]c3=O)nc12,78.1,
CCN(CC)CCNC(=O)c1ccc2nc(-c3ccccc3)c(-c3ccc(CN4CCC(n5c(=O)[nH]c6ccccc65)CC4)cc3)nc2c1,,2.64 µM (active)
O=C(CCCCCCC(=O)Nc1ccccc1)NO,,3.32 µM (active)
N[C@@H](Cc1cc(I)c(Oc2cc(I)c(O)c(I)c2)c(I)c1)C(=O)O,101,
COc1ccc2c(Oc3ccc(NC(=O)c4c(C)n(CC(C)(C)O)n(-c5ccccc5)c4=O)cc3F)ccnc2c1,81.3,
Cc1cc(SCc2sc(-c3ccc(C(F)(F)F)cc3)nc2C)ccc1OCC(=O)O,97.2,
O=C(O)C1=CO[C@@H](O[C@@H]2O[C@H](CO)[C@H](O)[C@H](O)[C@H]2O)[C@@H]2C(CO)=CC[C@H]12,104,
CCCN[C@H]1CCc2nc(N)sc2C1,110,

SMILES,viability [%],Potency
CC(C)(C)C(=O)Oc1ccc(S(=O)(=O)Nc2ccccc2C(=O)NCC(=O)O)cc1,115,
CN[C@H]1CCc2cc(OC)c(OC)c(OC)c2-c2ccc(OC)c(=O)cc21,,0.0105 µM (active)
CC[C@]1(O)C[C@H]2CN(CCC3=c4ccccc4=N[C]3[C@@](C(=O)OC)(c3cc4c(cc3OC)N(C)[C@H]3[C@@](O)(C(N)=O)[C@H](O)[C@]5(CC)C=CCN6CC[C@]43[C@@H]65)C2)C1,,0.132 µM (active)
COc1cc2c(Nc3ccc(NC(=O)c4ccccc4)cc3)ncnc2cc1OCCCN1CCOCC1,,3.32 µM (active)
CCC(C)(Oc1ccc(C2(c3ccc(OC(C)(CC)C(=O)O)cc3)CCCCC2)cc1)C(=O)O (stereo not given),98.1,
O=c1oc2c(O)c(O)cc3c(=O)oc4c(O)c(O)cc1c4c23,91.2,
CC[C@H](C)C(=O)O[C@H]1C[C@H](O)C=C2C=C[C@H](C)[C@H](CC[C@@H](O)C[C@@H](O)CC(=O)O)[C@H]21,94.7,
CC(=O)N[C@H]1[C@@H]([C@H](O)[C@H](O)CO)OC(C(=O)O)=C[C@@H]1N=C(N)N,91.7,
CCCCCCCN(CC)CCCC(O)c1ccc(NS(C)(=O)=O)cc1 (stereo not given),,18.7 µM (active)
COC(=O)C1=C(C)NC(C)=C(C(=O)OCCN2CCN(C(c3ccccc3)c3ccccc3)CC2)C1c1cccc([N+](=O)[O-])c1 (stereo not given),103,
COc1ccc(-c2oc3c(CC=C(C)C)c(O)cc(O)c3c(=O)c2O)cc1,99.6,
COc1ccc(CCC(=O)c2c(O)cc(O[C@@H]3O[C@H](CO)[C@@H](O)[C@H](O)[C@@H]3O[C@@H]3O[C@@H](C)[C@H](O)[C@@H](O)[C@@H]3O)cc2O)cc1O,104,
C=C1C[C@@]2(O)O[C@@]3(C[C@H]2C(C)C)[C@H](C)CC[C@H]13,104,
CCn1c(-c2nonc2N)nc2cncc(CNC3CCNCC3)c21,,18.7 µM (active)
CC(=O)OC1C(C)OC(Oc2c(-c3ccc(O)cc3)oc3cc(O)cc(O)c3c2=O)C(O)C1OC(C)=O (stereo not given),105,
C=C(C)[C@@H]1CC[C@]2(C)CC[C@]3(C)[C@H](CC[C@@H]4[C@@]5(C)CC[C@H](O)C(C)(C)[C@H]5CC[C@]43C)[C@@H]12,103,
Clc1cccc(-n2nnnc2NCc2ccccc2Oc2ccccn2)c1Cl,76.7,
CC(=O)O[C@H]1C[C@@H]2CC[C@H]3[C@H]4C[C@H]([N+]5(C)CCCCC5)[C@@H](OC(C)=O)[C@@]4(C)CC[C@@H]3[C@@]2(C)C[C@H]1[N+]1(C)CCCCC1,102,
O=C(O)c1cc(=O)c2c(OCC(O)COc3cccc4oc(C(=O)O)cc(=O)c34)cccc2o1,97.8,
C=CC(=O)Nc1cccc(Nc2nc(NC3CCC(N(C)C)CC3)nc3c2ncn3C(C)C)c1 (stereo not given),,4.18 µM (active)
